# Results reported in ChEMBL document CHEMBL4513141, “CO-ADD screening of NIH (USA) - Clinical Collection” (2021).
# Entries with a potency or affinity are not part of this list.
# System: Staphylococcus aureus
# Settings: Concentration 20 uM; ASSAY_TEST Inhibition of Bacterial Growth; detection method Absorption (OD600); MEDIA CAMHB; plate type 384well; NBS; CORNING #3640; time 18 hr
row,SMILES,Inhibition [%]
1,COc1ccc2[nH]cc(CCN)c2c1 [5-METHOXYTRYPTAMINE],3.43
2,NC1=NC(=O)C(c2ccccc2)O1 (stereo unspecified) [PEMOLINE],13.44
3,Cl.O=C1c2cccc3c2[C@H](CCC3)CN1[C@@H]1CN2CCC1CC2 [PALONOSETRON HYDROCHLORIDE],8.38
4,CN1CC[C@@]23CCCC[C@@H]2[C@@H]1Cc1ccc(O)cc13.O=C(O)C(O)C(O)C(=O)O,4.84
5,CC(C)(C)NCC(O)c1cc(O)cc(O)c1.O=S(=O)(O)O (stereo unspecified),5.47
6,CC(C)NCC(O)c1ccc(O)c(O)c1.Cl (stereo unspecified) [ISOPROTERENOL HYDROCHLORIDE],7.54
7,CC(C)N(CCC(C(N)=O)(c1ccccc1)c1ccccn1)C(C)C.O=P(O)(O)O (stereo unspecified) [DISOPYRAMIDE PHOSPHATE],5.5
8,NC(=O)OCCCc1ccccc1 [PHENPROBAMATE],11.43
9,CCN(CC)CCOC(=O)C(O)(c1ccccc1)c1ccccc1.Cl,13
10,Nc1nc(F)nc2c1ncn2[C@@H]1O[C@H](CO)[C@@H](O)[C@@H]1O [FLUDARABINE],11.26
11,C[N+]1(CCC(C(N)=O)(c2ccccc2)c2ccccc2)CCCCC1.[Br-] [FENPIVERINIUM BROMIDE],4.81
12,COc1cc([C@@H]2c3cc4c(cc3[C@H](O)[C@H]3COC(=O)[C@H]23)OCO4)cc(OC)c1OC [PODOFILOX],6.19
13,Cc1ccnc2c1NC(=O)c1cccnc1N2C1CC1 [NEVIRAPINE],12.92
14,CCCCCNC(=N)N/N=C/c1c[nH]c2ccc(OC)cc12.O=C(O)/C=C\C(=O)O [TEGASEROD MALEATE],22.85
15,CC(COc1ccccc1)N(CCCl)Cc1ccccc1.Cl (stereo unspecified) [PHENOXYBENZAMINE HYDROCHLORIDE],12.58
16,CC(NC(C)(C)C)C(=O)c1cccc(Cl)c1.Cl (stereo unspecified) [BUPROPION HYDROCHLORIDE],-23.91
17,C[C@]12CC[C@H](O)CC1=CC[C@@H]1[C@@H]2CC[C@]2(C)C(=O)CC[C@@H]12 [PRASTERONE],13.56
18,CC[C@]1(O)CC[C@H]2[C@@H]3CCC4=CCCC[C@@H]4[C@H]3CC[C@@]21C [ETHYLESTRENOL],-6.51
19,CN(C)CCc1c[nH]c2ccc(C[C@H]3COC(=O)N3)cc12 [ZOLMITRIPTAN],3.79
20,CNC1=Nc2ccc(Cl)cc2C(c2ccccc2)=[N+]([O-])C1 [CHLORDIAZEPOXIDE],15.47
21,CCCC(C)(COC(N)=O)COC(=O)NC(C)C (stereo unspecified) [CARISOPRODOL],-20.34
22,N=C(NCc1ccc(Cl)cc1)SCCCc1c[nH]cn1 [CLOBENPROPIT],-4.61

# System: Escherichia coli
# Settings: Concentration 20 uM; ASSAY_TEST Inhibition of Bacterial Growth; detection method Absorption (OD600); MEDIA CAMHB; plate type 384well; NBS; CORNING #3640; time 18 hr
row,SMILES,Inhibition [%]
1,COC(=O)C1=C(C)NC(C)=C(C(=O)OC)C1c1ccccc1[N+](=O)[O-] [NIFEDIPINE],3.8
2,CCOC(=O)c1ncn2c1CN(C)C(=O)c1cc(F)ccc1-2 [FLUMAZENIL],-2.76
3,COc1cc(-c2ccc(=O)[nH]n2)ccc1OC(F)F [ZARDAVERINE],-1.99
4,Cl.O=C1CC[C@@]2(O)[C@H]3Cc4ccc(O)c5c4[C@@]2(CCN3CC2CC2)[C@H]1O5 [NALTREXONE HYDROCHLORIDE],5.04
5,C[C@]12CC(C=O)=C(O)C[C@@H]1CC[C@@H]1[C@@H]2CC[C@@]2(C)[C@H]1CC[C@]2(C)O,7.86
6,C=C1C[C@@H]2[C@H](CC[C@]3(C)C(=O)CC[C@@H]23)[C@@]2(C)C=CC(=O)C=C12 [EXEMESTANE],-6.95
7,COc1ccc(C(CN(C)C)C2(O)CCCCC2)cc1.Cl (stereo unspecified) [VENLAFAXINE HYDROCHLORIDE],7.16
8,O=C(O)C(Cl)Cl [DICHLOROACETIC ACID],3.62
9,C[C@]12CC[C@H]3[C@@H](CCC4=CC(=O)CC[C@@]43C)[C@@H]1CC[C@@H]2O [TESTOSTERONE],-8.96
10,CN(C)CCC=C1c2ccccc2CCc2ccccc21.Cl [AMITRIPTYLINE HYDROCHLORIDE],1.2
11,NC(=O)C[S+]([O-])C(c1ccccc1)c1ccccc1 (stereo unspecified) [MODAFINIL],4.2
12,c1ccc2c3c([nH]c2c1)CNCC3 [TRYPTOLINE],3.55
13,COc1ccc2[nH]cc(CCN)c2c1 [5-METHOXYTRYPTAMINE],-0.18
14,NC1=NC(=O)C(c2ccccc2)O1 (stereo unspecified) [PEMOLINE],0.76
15,Cl.O=C1c2cccc3c2[C@H](CCC3)CN1[C@@H]1CN2CCC1CC2 [PALONOSETRON HYDROCHLORIDE],4.34
16,CN1CC[C@@]23CCCC[C@@H]2[C@@H]1Cc1ccc(O)cc13.O=C(O)C(O)C(O)C(=O)O,6.67
17,CC(C)(C)NCC(O)c1cc(O)cc(O)c1.O=S(=O)(O)O (stereo unspecified),5.21

row,SMILES,Inhibition [%]
1,CC(C)NCC(O)c1ccc(O)c(O)c1.Cl (stereo unspecified) [ISOPROTERENOL HYDROCHLORIDE],-1.63
2,CC(C)N(CCC(C(N)=O)(c1ccccc1)c1ccccn1)C(C)C.O=P(O)(O)O (stereo unspecified) [DISOPYRAMIDE PHOSPHATE],-2.32
3,NC(=O)OCCCc1ccccc1 [PHENPROBAMATE],2.85
4,CCN(CC)CCOC(=O)C(O)(c1ccccc1)c1ccccc1.Cl,-0.91
5,Nc1nc(F)nc2c1ncn2[C@@H]1O[C@H](CO)[C@@H](O)[C@@H]1O [FLUDARABINE],42.2
6,C[N+]1(CCC(C(N)=O)(c2ccccc2)c2ccccc2)CCCCC1.[Br-] [FENPIVERINIUM BROMIDE],-0.64
7,COc1cc([C@@H]2c3cc4c(cc3[C@H](O)[C@H]3COC(=O)[C@H]23)OCO4)cc(OC)c1OC [PODOFILOX],3.91
8,Cc1ccnc2c1NC(=O)c1cccnc1N2C1CC1 [NEVIRAPINE],-0.52
9,CCCCCNC(=N)N/N=C/c1c[nH]c2ccc(OC)cc12.O=C(O)/C=C\C(=O)O [TEGASEROD MALEATE],-0.84
10,CC(COc1ccccc1)N(CCCl)Cc1ccccc1.Cl (stereo unspecified) [PHENOXYBENZAMINE HYDROCHLORIDE],3.59
11,CC(NC(C)(C)C)C(=O)c1cccc(Cl)c1.Cl (stereo unspecified) [BUPROPION HYDROCHLORIDE],5.32
12,C[C@]12CC[C@H](O)CC1=CC[C@@H]1[C@@H]2CC[C@]2(C)C(=O)CC[C@@H]12 [PRASTERONE],2.6
13,CC[C@]1(O)CC[C@H]2[C@@H]3CCC4=CCCC[C@@H]4[C@H]3CC[C@@]21C [ETHYLESTRENOL],3.02
14,CN(C)CCc1c[nH]c2ccc(C[C@H]3COC(=O)N3)cc12 [ZOLMITRIPTAN],7.38
15,CNC1=Nc2ccc(Cl)cc2C(c2ccccc2)=[N+]([O-])C1 [CHLORDIAZEPOXIDE],3.48
16,CCCC(C)(COC(N)=O)COC(=O)NC(C)C (stereo unspecified) [CARISOPRODOL],4.18
17,N=C(NCc1ccc(Cl)cc1)SCCCc1c[nH]cn1 [CLOBENPROPIT],-3.53
